Assay results taken from PubChem BioAssay (NCATS).
Records with an inconclusive call do not appear. The source made the active and inactive calls. The call rests on the fitted dose curve; in most records, active means well fitted inhibition curve with a large enough effect; inconclusive means small, poorly fitted or top-dose-only effect; inactive means flat fitted curve, though single readings scatter. Where a SMILES comes first, the peptide text is derived from it. [ ]: non-standard residue; d: D form. PhLac = O=C(O)[CH](O)Cc1ccccc1; NMeV = CN[CH](C(=O)O)C(C)C

Experiments:
CRL-7250 = normal cell line; assay: Cytotoxic Profiling of Annotated Libraries Using Quantitative High-Throughput Screening (AID 1296008); conditions: Five cell lines viability, CellTiter-Glo ATP luminescence, 48-72 h; max response: active compounds read low; on max response: on the % scale 0 is the no-effect control and ±100 the full control effect
Method in brief: (§1)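 Cells exposed to compounds for 48 or 72 hr at 37 degrees Celsius. Viability read as ATP-coupled luminescence with CellTiter-Glo after 10 min at room temperature.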

HEK293 = assay: as above; conditions: Five cell lines viability, CellTiter-Glo ATP luminescence, 48-72 h; max response: active compounds read low
Method in brief: as §1

HaCat = assay: as above; conditions: Five cell lines viability, CellTiter-Glo ATP luminescence, 48-72 h; max response: active compounds read low
Method in brief: as §1

KB-3-1 = assay: as above; conditions: Five cell lines viability, CellTiter-Glo ATP luminescence, 48-72 h; max response: active compounds read low
Method in brief: as §1

NIH3T3 = assay: as above; conditions: Five cell lines viability, CellTiter-Glo ATP luminescence, 48-72 h; max response: active compounds read low
Method in brief: as §1

HEK293T = assay: qHTS assay to identify novel small-molecules to repurpose for Merkel cell carcinoma treatment (AID 1296009); conditions: MCC and control cell lines, CellTiter-Glo viability, 72 h; series mostly up to 44.8 µM
Method in brief: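 Dose-response viability screen; 72 hr exposure at 37 degree celsius; CellTiter-Glo added, 10 min room temperature, luminescence read; RLUs scaled between no-cell and DMSO wells.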
Further: nearly all actives have a fitted effect of over 60% in size.

C[C@@H]1O[C@@H](O[C@@H]2[C@@H](O)[C@@H](O)[C@H](O[C@@H]3[C@@H](O)[C@@H](O[C@]4(CO)O[C@H](CO)[C@@H](O)[C@@H]4OC(=O)/C=C/c4ccc(O)cc4)O[C@H](CO)[C@H]3OC(=O)/C=C/c3ccc(O)cc3)O[C@H]2C)[C@H](O)[C@H](O)[C@H]1O
inactive: max response (CRL-7250) -4.29% | outcome (HEK293) | max response (HaCat) 1.83% | outcome (KB-3-1) | outcome (NIH3T3) | outcome (HEK293T) inactive [at 9.27 µM]

OC1COC(OCC2OC(OCCc3ccccc3)C(O)C(O)C2O)C(O)C1O (stereo not given)
inactive: outcome (CRL-7250) | outcome (HEK293) | max response (HaCat) -7.45% | outcome (KB-3-1) | outcome (NIH3T3) | Potency (HEK293T)

CCC[C@@H]1C[C@@H](C(=O)N[C@H](C(C)Cl)[C@H]2O[C@H](SC)[C@H](O)[C@@H](O)[C@H]2O)N(C)C1 (stereo not given in full)
inactive: max response (CRL-7250) -2.55% | outcome (HEK293) | max response (HaCat) 1.16% | max response (KB-3-1) 7.07% | max response (NIH3T3) 3.25% | Potency (HEK293T)

O=C(O)c1cc(O)c2cccc(O)c2c1O[C@@H]1O[C@H](CO)[C@@H](O)[C@H](O)[C@H]1O
inactive: max response (CRL-7250) -1.91% | outcome (HEK293) | max response (HaCat) 2.74% | max response (KB-3-1) 4.95% | outcome (NIH3T3) | Potency (HEK293T)

CC1(CO)CC[C@]2(C(=O)O[C@@H]3O[C@H](CO)[C@@H](O)[C@H](O)[C@H]3O)CC[C@]3(C)C(=CCC4[C@@]5(C)CC[C@H](O[C@@H]6O[C@H](C(=O)O)[C@@H](O)[C@H](O)[C@H]6O)C(C)(C)C5CC[C@]43C)C2C1 (stereo not given in full)
inactive: max response (CRL-7250) -1.41% | outcome (HEK293) | max response (HaCat) 1.75% | outcome (KB-3-1) | outcome (NIH3T3) | outcome (HEK293T) inactive [at 9.27 µM]

COC(=O)[C@H](OC(C)=O)[C@H]1C(C)(C)C(=O)[C@H]2CC3=C4CC(=O)O[C@@H](c5ccoc5)[C@]4(C)CCC3[C@@]1(C)C2=O (stereo not given in full)
inactive: max response (CRL-7250) -5.81% | outcome (HEK293) | max response (HaCat) -1.64% | outcome (KB-3-1) | outcome (NIH3T3) | Potency (HEK293T)

CC1=CC(=O)C2C(C)(C)CC(O)CC2(C)C1CO (stereo not given)
inactive: max response (CRL-7250) -38.7% | outcome (HEK293) | max response (HaCat) -3.16% | outcome (KB-3-1) | max response (NIH3T3) 2.39% | Potency (HEK293T)

CC(C)C(C(=O)N1CCCC1C(=O)O)N(C)C(=O)C(O)Cc1ccccc1 (stereo not given) (H-[PhLac]-[NMeV]-Pro-OH; configuration not given here)
inactive: outcome (CRL-7250) | outcome (HEK293) | max response (HaCat) -7.13% | outcome (KB-3-1) | max response (NIH3T3) -4.85% | Potency (HEK293T)

COCC(=O)N1CCc2cc(-c3csc(NC(=O)c4cc(OC)cc(OC)c4)n3)ccc21
inactive: outcome (CRL-7250) | outcome (HEK293) | max response (HaCat) -4% | outcome (KB-3-1) | outcome (NIH3T3) | Potency (HEK293T)

CC(C)(C)NCC(O)COc1cccc2c1CCCC2=O (stereo not given)
inactive: outcome (CRL-7250) | outcome (HEK293) | max response (HaCat) -7.74% | outcome (KB-3-1) | outcome (NIH3T3) | Potency (HEK293T)

CC1CCC2C(C)(C)C(O)CCC2(C)C12Cc1c(O)cc3c(c1O2)CN(C(CCC(N)=O)C(=O)O)C3=O (stereo not given)
inactive: max response (CRL-7250) 0.113% | outcome (HEK293) | max response (HaCat) 2.99% | max response (KB-3-1) 5.86% | max response (NIH3T3) -0.736% | Potency (HEK293T)

O=C(/C=C/c1ccccc1)OCC1=CC[C@@H]2C(C(=O)O)=CO[C@@H](O[C@@H]3O[C@H](CO)[C@@H](O)[C@H](O)[C@H]3O)[C@H]12
inactive: outcome (CRL-7250) | outcome (HEK293) | max response (HaCat) 0.992% | outcome (KB-3-1) | outcome (NIH3T3) | Potency (HEK293T)

C/C(=C/CCC(CO)C1CCC2(C)C3CCC4C(C)(C)C(OC5OC(CO)C(O)C(O)C5O)CC(O)C45CC35CCC12C)COC1OC(CO)C(O)C(O)C1O (stereo not given)
inactive: outcome (CRL-7250) | outcome (HEK293) | max response (HaCat) -8.45% | max response (KB-3-1) -1.63% | max response (NIH3T3) 0.608% | Potency (HEK293T)

COC(=O)C1=CO[C@@H](O[C@@H]2O[C@H](CO[C@@H]3O[C@H](COC(=O)/C=C/c4ccc(O)cc4)[C@@H](O)[C@H](O)[C@H]3O)[C@@H](O)[C@H](O)[C@H]2O)[C@@H]2C(CO)=CC[C@H]12
inactive: max response (CRL-7250) 4.68% | outcome (HEK293) | max response (HaCat) 0.423% | max response (KB-3-1) 6.83% | max response (NIH3T3) 0.0703% | Potency (HEK293T)

C[C@@H]1C[C@H](O)/C=C/[C@H](O)[C@@H](O)CC(=O)O1
inactive: max response (CRL-7250) 2.61% | outcome (HEK293) | max response (HaCat) 3.57% | outcome (KB-3-1) | outcome (NIH3T3) | Potency (HEK293T)

COc1c(C(CC(C)C)OC(C)=O)ccc(Oc2c(O)cc(C)cc2/C=C/C(C)=O)c1C(=O)O (stereo not given)
inactive: max response (CRL-7250) -10.2% | outcome (HEK293) | max response (HaCat) -7.86% | max response (KB-3-1) 3.96% | max response (NIH3T3) -18.3% | Potency (HEK293T)

CCC(=O)N[C@@H]1Cc2ccccc2[C@H](c2ccccc2)C1
inactive: outcome (CRL-7250) | outcome (HEK293) | max response (HaCat) 0.895% | outcome (KB-3-1) | outcome (NIH3T3) | Potency (HEK293T)

Nc1nonc1C(=Nc1ccc(F)c(Cl)c1)NO
inactive: max response (CRL-7250) -22.8% | outcome (HEK293) | max response (HaCat) -3.71% | outcome (KB-3-1) | outcome (NIH3T3) | Potency (HEK293T)

c1ccc(Cc2ncc3c(n2)CCNCC3)cc1
inactive: max response (CRL-7250) -2.57% | outcome (HEK293) | max response (HaCat) -4.11% | max response (KB-3-1) 0.381% | outcome (NIH3T3) | Potency (HEK293T)

O=C(NCc1ccc(OC(F)(F)F)cc1)C1c2ccccc2C(=O)N1C1CCOCC1 (stereo not given)
inactive: outcome (CRL-7250) | outcome (HEK293) | max response (HaCat) -6.26% | outcome (KB-3-1) | outcome (NIH3T3) | Potency (HEK293T)

CC(=O)NC(C(=O)OC1CCC(C)(C)C2CC=C3C(=O)OCC3(O)C12C)C(C)C (stereo not given)
inactive: max response (CRL-7250) 3.06% | outcome (HEK293) | max response (HaCat) -11.8% | outcome (KB-3-1) | max response (NIH3T3) -6.26% | Potency (HEK293T)

CC1NC(=O)C(Cc2c[nH]c3ccccc23)NC1=O (stereo not given)
inactive: max response (CRL-7250) 2.89% | outcome (HEK293) | max response (HaCat) 2.4% | max response (KB-3-1) 6.79% | max response (NIH3T3) 2.54% | Potency (HEK293T)

CN1C(=O)c2ccccc2-n2c(nc3ccccc3c2=O)[C@@]12O[C@H]2c1ccccc1
inactive: max response (CRL-7250) -8.37% | outcome (HEK293) | max response (HaCat) -0.431% | outcome (KB-3-1) | outcome (NIH3T3) | Potency (HEK293T)

CC1C/C=C/C=C\CCCCC(O)C/C=C/C(=O)O1 (stereo not given)
inactive: max response (CRL-7250) 4.17% | outcome (HEK293) | max response (HaCat) -3.25% | max response (KB-3-1) 1.87% | outcome (NIH3T3) | Potency (HEK293T)

CCN(c1cc(C#CCN2CCOCC2)cc(C(=O)NCc2c(C)cc(C)[nH]c2=O)c1C)C1CCC(N(C)CCOC)CC1 (stereo not given)
inactive: outcome (CRL-7250) | outcome (HEK293) | max response (HaCat) -3.84% | outcome (KB-3-1) | outcome (NIH3T3) | Potency (HEK293T)

O=C(/C=C/c1ccc(O)c(O)c1)OCc1ccccc1O[C@@H]1O[C@H](CO)[C@@H](O)[C@H](O)[C@H]1O
inactive: max response (CRL-7250) -1.33% | outcome (HEK293) | max response (HaCat) 1.88% | max response (KB-3-1) 0.279% | max response (NIH3T3) -4.16% | Potency (HEK293T)

COc1cc(/C=C/C(=O)OC(C)(C)C(OC2OC(CO)C(O)C(O)C2O)C(=O)OCc2ccc(OC3OC(CO)C(O)C(O)C3O)cc2)ccc1O (stereo not given)
inactive: max response (CRL-7250) -9.61% | outcome (HEK293) | max response (HaCat) 3.1% | max response (KB-3-1) 5.7% | outcome (NIH3T3) | Potency (HEK293T)

C=C1CC2C3(C)C(O)CC(=O)C(C)(C)C3C(OC(C)=O)C(OC(C)=O)C2(C)C2C(=O)OC(C)(C(=O)OC)C(=O)C12C (stereo not given)
inactive: outcome (CRL-7250) | outcome (HEK293) | max response (HaCat) 3.78% | max response (KB-3-1) 5.29% | outcome (NIH3T3) | Potency (HEK293T)

COC(=O)CC1(O)C(=O)Nc2ccccc21 (stereo not given)
inactive: max response (CRL-7250) 3.09% | outcome (HEK293) | max response (HaCat) -5.67% | outcome (KB-3-1) | max response (NIH3T3) 2.12% | Potency (HEK293T)

COc1ccc([C@@H]2N[C@H](C(=O)O)Cc3c2[nH]c2ccccc32)cc1CN1CCN(c2ccccc2F)CC1
inactive: max response (CRL-7250) -3.7% | outcome (HEK293) | max response (HaCat) 1.36% | max response (KB-3-1) -4.47% | outcome (NIH3T3) | Potency (HEK293T)

CC(=O)O[C@@H]1[C@@H](OC(=O)/C=C/c2ccccc2)[C@H](C)O[C@@H](O[C@H]2[C@@H]3C=CO[C@@H](O[C@@H]4O[C@H](CO)[C@@H](O)[C@H](O)[C@H]4O)[C@@H]3[C@@]3(CO)O[C@@H]23)[C@@H]1OC(C)=O
inactive: max response (CRL-7250) -9.67% | outcome (HEK293) | max response (HaCat) -6.34% | max response (KB-3-1) 5.32% | outcome (NIH3T3) | Potency (HEK293T)

Cn1c(=O)cc(N2CCCC(N)C2)n(Cc2ccccc2C#N)c1=O (stereo not given)
inactive: max response (CRL-7250) -7.54% | outcome (HEK293) | max response (HaCat) 0.732% | max response (KB-3-1) 8.99% | outcome (NIH3T3) | Potency (HEK293T)

Cc1cc(C)c(S(=O)(=O)N(Cc2ccc(-c3cccc(S(C)(=O)=O)c3)cc2)Cc2ccc(C(F)(F)F)o2)c(C)c1
inactive: max response (CRL-7250) -5.2% | outcome (HEK293) | max response (HaCat) 2.94% | max response (KB-3-1) -6.43% | outcome (NIH3T3) | Potency (HEK293T)

CC(=O)O[C@H](C[C@@H](C)[C@H]1C(=O)[C@H](O)[C@@]2(C)[C@@H]3CCC4C(C)(C)[C@@H](O[C@@H]5OC[C@H](O)[C@H](O)[C@H]5O)CC[C@@]45C[C@@]35CC[C@]12C)[C@@H]1OC1(C)C (stereo not given in full)
inactive: max response (CRL-7250) 0.817% | outcome (HEK293) | max response (HaCat) 2.98% | outcome (KB-3-1) | outcome (NIH3T3) | Potency (HEK293T)

C=C1CCC2C(C)(COC3OC(COC(=O)CC(=O)O)C(O)C(O)C3O)CCCC2(C)C1CCC1=CCOC1=O (stereo not given)
inactive: outcome (CRL-7250) | outcome (HEK293) | max response (HaCat) -2.95% | outcome (KB-3-1) | outcome (NIH3T3) | Potency (HEK293T)
